Inconclusive results are not listed. Activity calls are given as the source filed them. Calls come from the whole dose curve; as a rule, active = well fitted cell-killing curve with a large enough effect; inconclusive = small, poorly fitted or top-dose-only effect; inactive = flat fitted curve, though single readings scatter.
assay: Cell Viability - LYMP1-002 - Assay at 40 hr (AID 994); settings: LYMP1-002 lymphoblastoid cell viability; series mostly up to 92.2 µM; viability change, negative = cytotoxic: at the top concentration;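 note: 0% = DMSO only and full inhibition = 92 µM tetraoctylammonium bromide; nearly all actives have a fitted effect of over 60% in size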
Description: NIH Chemical Genomics Center [NCGC]
NIH Molecular Libraries Screening Centers Network [MLSCN]
National Institutes of Environmental Health Sciences [NIEHS]
National Toxicology Program [NTP]
We have developed a 1536-well cell-based assay for quantitative high throughput screening (qHTS) against a number of cell lines to determine in vitro cytotoxicity of small molecules. This particular assay uses a human lymphoblastoid cell line (LYMP1-002) purchased from Coriell Institute for Medical Research.
NCGC Assay Protocol Summary:
The CellTiter-Glo luminescent cell viability assay (Promega) is a homogeneous method to measure the number of viable cells in culture. The end point readout of this assay is based on quantitation of intracellular ATP, an indicator of metabolic activity, using the luciferase reaction. Luciferase catalyzes the oxidation of beetle Luciferin to oxyluciferin and light in the presence of ATP. The luminescent signal is proportional to amount of ATP present.
Using the CellTiter-Glo luminescent cell viability assay, the amount of cellular ATP was measured in the lymphoblastoid cell line with complete culture medium following compound treatment for 40 hours. The assay was performed in opaque white Kalypsys 1536-well plates. In the screen, tetraoctylammonium bromide was used as positive control. Library compounds were measured for their ability to cause acute toxicity in the cell line, as reflected by a decrease in intracellular ATP levels, in a concentration-dependent manner. […] AC50 values were determined from concentration-response data modeled with the standard Hill equation.
qHTS protocol for CellTiter Glo lymphoblastoid cellular assay
[Step] [Parameter] [Value] [Description]
1. Reagent; 5 uL; 2500 lymphoblastoid cells/well
2. Time; 5 hr; 37 C incubation
4. Controls; 23 nL; Tetraoctylammonium bromide 6.4pM to 92 uM
5. Time; 40 hr; 37 C incubation
6. Reagent; 5 uL; CellTiter Glo reagent
7. Time; 30 min; Room Temperature
8. Detection; Luminescence; Viewlux plate reader
Keywords: cell viability, cytotoxicity, lymphoblastoid cell line, luminescence, NTPHTS, NTPHTS_NCGC, NIEHS, DSSTox, MLSMR, MLSCN, NIH Roadmap, qHTS, NCGC

| SMILES | viability change, negative = cytotoxic |
| --- | --- |
| C=CCCl | -2.63% (inactive) |
| O=C(O)C(Cl)(Cl)Br | -9.99% (inactive) |
| Nc1ccccc1-c1ccccc1 | -3% (inactive) |
| Cc1ccc(N)cc1N | -8.77% (inactive) |
| CC(C)(Cl)[N+](=O)[O-] | -4.35% (inactive) |
| O=[N+]([O-])c1cccc(O)c1 | 4.57% (inactive) |
| COP(=S)(OC)SCn1nnc2ccccc2c1=O | 0.398% (inactive) |
| ClCC(Cl)Cl | -8.05% (inactive) |
| c1ccc2c(c1)CCNC2 | -4.54% (inactive) |
| CCN(N=O)C(N)=O | -5.26% (inactive) |
| ClC(Cl)Br | 4.07% (inactive) |
| ClP(Cl)(Cl)(Cl)Cl | -0.546% (inactive) |
| Cc1cc(C)cc(OP(=O)(Oc2cc(C)cc(C)c2)Oc2cc(C)cc(C)c2)c1 | -22.7% (inactive) |
| O=C(O)CCl | -9.87% (inactive) |
| Oc1ccc(Cl)c(Cl)c1 | -5.29% (inactive) |
| N#CC(Cl)(Cl)Cl | -11.9% (inactive) |
| COc1ccc(C=O)cc1 | -1.41% (inactive) |
| CCC/C=N/O | -8.21% (inactive) |
| C=CC(=O)OCCO | -19.3% (inactive) |
| CCSC(=O)N1CCCCCC1 | 3.46% (inactive) |

| SMILES | viability change, negative = cytotoxic |
| --- | --- |
| C=CC=O | -3.21% (inactive) |
| N#C/C(N)=C(/N)C#N | 0.944% (inactive) |
| CCOP(=O)(OCC)OCC | 3.36% (inactive) |
| Cc1cccc(C)c1N | -1.23% (inactive) |
| CC(Cl)(Cl)Cl | -4.24% (inactive) |
| CCN(CC)N=O | 1.23% (inactive) |
| C[N+](=O)[O-] | 6.04% (inactive) |
| O=[N+]([O-])c1c(Cl)c(Cl)c(Cl)c(Cl)c1Cl | -5.56% (inactive) |
| Oc1ccc(Cl)c(Cl)c1Cl | 7.65% (inactive) |
| CCCCC(=O)Cl | -2.39% (inactive) |
| C=CC#N | -6.88% (inactive) |
| Clc1ccc(Cl)c(Cl)c1 | -4.74% (inactive) |
| COC(=O)Nc1cccc(OC(=O)Nc2cccc(C)c2)c1 | -3.46% (inactive) |
| CN(C)c1ccc(N(C)C)cc1 | -6.76% (inactive) |
| CC(C)Br | -6.12% (inactive) |
| Cc1cc(-c2ccc(N)c(C)c2)ccc1N | -12.5% (inactive) |
| Nc1ccc(Oc2ccc(N)cc2)cc1 | -6.95% (inactive) |
| Nc1cc(Cl)cc(Cl)c1 | 1.48% (inactive) |
| Cc1ccc(N)c(C)c1 | -2.03% (inactive) |
| O=C(O)C(Br)CBr (stereo not given) | -25.6% (inactive) |

— PubChem BioAssay (NCATS)
